LGR2 antag = Drosophila LGR2 receptor signaling inhibition; HEK293 LGR2, CRE-luciferase, bursicon-stimulated, 4 h; inhibition, % at 9.99 µM; 380,000 compounds, 0.35% hits; AID 720647;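 active = drop in luminescence signal, shown as inhibition above about 50% in the replicate tests, limit read from the data, passing the limit was not always enough; inconclusive = probably only some replicates passing the limit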;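 also: agonist challenge used bursicon conditioned medium at about half maximal strength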
TWEAK Fn14 block = blocks TWEAK-Fn14 interaction in a reporter cell assay; TWEAK-stimulated Fn14 reporter cells, luciferase luminescence, 8 h; inhibition, % at 10 µM; 360,000 compounds, 2% hits; AID 1159606; in the data active = inhibition above about 50%
CF NFkB block = cystic fibrosis NF-kB activation inhibition. KKLEB NF-kB-GFP reporter, PAF-induced, GFP fluorescence overnight. inhibition, % at 5 µM. 360,000 compounds, 0.86% hits;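 active = at least 50% inhibition at 5 µM, scaled per plate between neutral and stimulator controls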;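 also: PAF is a Pseudomonas aeruginosa culture filtrate used as stimulus; plate controls were PAF-stimulated DMSO wells for no effect and unstimulated DMSO wells for full effect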
HIF-2a block = HIF-2a inhibition. AID 624352. 786-0 RCC cells HIF-2a reporter, luciferase luminescence, overnight. inhibition, % at 18.8 µM. 360,000 compounds, 0.72% hits;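 active = inhibition of the luminescence signal of 40% or more relative to plate controls, in a single-dose primary screen at 18.75 µM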
hiPSC survival = hiPSC single-cell survival enhancement; ATPlite luminescence; 100% = ROCK inhibitor wells, 0% = DMSO; survival enhancement, % at 20 µM; AID 602274; 360,000 compounds, 0.044% hits; in the data active = survival enhancement above about 18%;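 also: cells exposed to compounds for 16 hours before the ATP read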
KKLEB tox = counter-screen for CF NF-kB inhibitors: cytotoxicity. 360,000 compounds, 0.36% hits. activity change (cytotoxicity), % at 5 µM. AID 602141. KKLEB CF airway cells viability, ATPlite luminescence, overnight; active compounds read low; cells stimulated with P. aeruginosa culture filtrate;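 active = corrected activity change at or below -50% at 5 µM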
An asterisk follows results filed as active; ? = inconclusive; · = no result given. Only some compounds are listed: those with a hit (about 2.3% of all), similar ones and a draw of the others.

SMILES	LGR2 antag	TWEAK Fn14 block	CF NFkB block	HIF-2a block	hiPSC survival	KKLEB tox
CCCNC(=O)C1(C)CCCN(Cc2ccc(-c3ccccc3)o2)C1 (configuration not stated)	24	70*	38	1	-2	4
CCCCNS(=O)(=O)c1ccc(NC(=O)C(Sc2ccccc2)c2ccccc2)cc1 (configuration not stated)	13	63*	1	9	0	5
COc1cc(SC)ccc1C(=O)Nc1ncc(C)s1	102*	100*	-10	49*	-2	-53*
C[C@@H]1CN([C@@H](C)CO)C(=O)c2cc(C#CC(C)(C)O)cnc2O[C@@H]1CN(C)Cc1ccccn1	4	·	·	·	·	·
CCCN1C[C@@H](C)[C@H](OC)CN(C)C(=O)c2cc(NC(=O)c3cnccn3)ccc2OC[C@H]1C	-4	·	·	·	·	·
Oc1ccc(Cl)cc1Sc1cc(Cl)ccc1O	·	73*	63*	10	0	10
CC(C)(C)C(=O)Nc1nnc(CSCc2ccccc2F)s1	·	73*	6	-1	-3	1
O=C1/C(=C/c2ccccc2Cl)SC(=S)N1CCCC(=O)N(CCO)c1ccccc1	12	60*	13	71*	0	2
COc1ccc(-n2ncc3c(N(C)C4CCCCC4)ncnc32)cc1	94*	104*	11	70*	-6	-79*
C[C@@H]1CN([C@H](C)CO)S(=O)(=O)c2ccc(Br)cc2O[C@@H]1CN(C)C(=O)c1cnccn1	0	·	·	·	·	·
NC(=S)n1[nH]c(-c2ccc([N+](=O)[O-])cc2)c(N=Nc2ccc(Cl)cc2)c1=O	·	54*	-18	-44	-2	-24
C[C@H]1CN([C@@H](C)CO)C(=O)c2cc(C#CC3CCCC3)cnc2O[C@@H]1CN(C)Cc1ccncc1	19	·	·	·	·	·
O=C(Nc1ccc(N2CCCCC2)cc1)c1ccc([N+](=O)[O-])o1	-12	45	96*	34	-1	-37
Cc1ccc2oc(=O)c3cnn(CC(=O)N4CCc5ccccc5C4)c3c2c1	-1	18	6	14	0	-3
Cc1ccc(F)cc1-c1cc(C(=O)NCc2cc(C(F)(F)F)cc(C(F)(F)F)c2)[nH]n1	6	19	16	4	0	2
COc1ccccc1C(=O)NC(=S)Nc1ccccc1N1CCCC1	5	76*	-23	-105	0	-11
O=C(O)C[C@H]1CC[C@H](NC(=O)Nc2cc(F)ccc2F)[C@@H](CO)O1	-8	·	·	·	·	·
C[C@@H]1CN([C@@H](C)CO)S(=O)(=O)c2ccc(-c3ccc(F)cc3)cc2O[C@H]1CN(C)Cc1cccc(F)c1	19	·	·	·	·	·
COc1ccccc1NC(=O)N(C)C[C@@H]1Oc2cc(Br)ccc2S(=O)(=O)N([C@H](C)CO)C[C@H]1C	-1	·	·	·	·	·
OC1(C#CCN2CCOCC2)CCCCC1	16	5	2	19	-1	7
CCCNC(=O)Nc1ccc2c(c1)C(=O)N(C)C[C@H](OC)[C@H](C)CN(CCC(F)(F)F)[C@@H](C)CO2	-9	·	·	·	·	·
COc1ccc(/C=C2/CCC(CN3CCOCC3)C2=O)cc1 (configuration not stated)	-9	66*	66*	87*	-2	-55*
Cc1c(C(=O)N2CCN(Cc3ccc4c(c3)OCO4)CC2)sc2ncnc(N3CCN(c4ccccc4)CC3)c12	36	87*	-24	-3	0	9
COc1ccc(NC(=O)Nc2cccc3c2O[C@@H](CN(C)CC2CC2)[C@H](C)CN([C@H](C)CO)C3=O)cc1	-7	·	·	·	·	·
CC1(C)C=Cc2c(ccc3c2OC[C@H](c2ccc(O)cc2O)C3)O1	-38	10	1	-205	3	10
SMILES	LGR2 antag	TWEAK Fn14 block	CF NFkB block	HIF-2a block	hiPSC survival	KKLEB tox
Cc1nc2c(C#N)c(C)[nH]n2c(=O)c1Cc1ccccc1	-1	64*	8	-7	0	-2
Cc1ccc(S(=O)(=O)N(C)Cc2ccc(C(=O)N/N=C/c3ccc(OC(F)F)cc3OC(F)F)cc2)cc1	·	60*	-2	16	3	10
CCC(=O)Nc1cccc(NC(=O)c2cc3ccccc3o2)c1	-70	-3	2	-280	-2	1
Cc1cc(/C=C(\C#N)C(=O)Nc2ccccc2)c(C)n1-c1ccc(C(=O)O)cc1	-10	-7	8	13	0	1
NC(=O)c1ccsc1NC(=O)c1ccc2c(c1)CCCC2	63*	48	-17	-158	-4	-58*
CC(C)c1ccccc1NC(=O)COC(=O)CCN1C(=O)/C(=C\C=C\c2ccccc2)SC1=S	-3	72*	-15	82*	-2	14
CC(C)NC(=O)N(C)C[C@@H]1Oc2ncc(C#Cc3ccccc3F)cc2C(=O)N([C@@H](C)CO)C[C@H]1C	-4	·	·	·	·	·
CC1=NN(c2nc(N)nc(/C(C#N)=C/c3ccc([N+](=O)[O-])o3)n2)C(C)(C)C1	-26	71*	-6	2	11	-69*
Cc1ccc(NS(=O)(=O)c2ccc(NC(=O)CN(c3cc([N+](=O)[O-])ccc3C)S(C)(=O)=O)cc2)c(C)c1	17	62*	-17	11	0	25
COc1ccc(S(=O)(=O)N(C)C[C@H]2Oc3cc(C4=CCCC4)ccc3S(=O)(=O)N([C@@H](C)CO)C[C@H]2C)cc1	3	·	·	·	·	·
O=C1OC(c2ccc3ccccc3c2O)(c2ccc3ccccc3c2O)c2ccccc21	-28	95*	18	-94	-4	34
O=C(NC1CCCCC1)C(c1ccncc1)N(Cc1ccccc1)C(=O)c1ccc(-c2ccccc2)[nH]1 (configuration not stated)	·	2	38	-32	0	-50*
CN(C)CC1CC/C(=C\c2ccc(O)cc2)C1=O (configuration not stated)	9	47	47	88*	-3	0
CC12CCC(=O)C=C1CCC1C2C(O)CC2(C)C1CCC21OCC1=O (configuration not stated)	-7	20	26	9	-2	12
O=c1oc2ccccc2cc1-c1cn2ccccc2n1	71*	97*	27	66*	-4	-78*
COc1ccc(S(=O)(=O)N(C)C[C@H]2OCCCC[C@H](C)Oc3ccc(NS(C)(=O)=O)cc3C(=O)N([C@@H](C)CO)C[C@@H]2C)cc1	-2	·	·	·	·	·
CO[C@H]1CN(C)C(=O)c2ccc(NC(=O)c3ccc(F)cc3)cc2OC[C@@H](C)N(C(=O)c2ccc(F)cc2)C[C@H]1C	-13	·	·	·	·	·
C[C@@H]1CN([C@@H](C)CO)C(=O)Cc2cc(NC(=O)CCCN(C)C)ccc2O[C@@H]1CN(C)S(=O)(=O)c1ccc(Cl)cc1	-6	·	·	·	·	·
O=C1C(C=Nc2ccccc2)=C(O)c2ccccc21	·	61*	-22	-238	-2	-12
CCCOc1ccc(/C=N/Nc2ccccc2[N+](=O)[O-])c(O)c1	·	98*	-16	5	0	-2
CCOC1=C2[C@H](c3ccc(C)cc3)N(S(=O)(=O)c3ccc(C)cc3)C[C@H]2n2c(=O)n(-c3ccccc3)c(=O)n2C1	-4	-1	7	5	41*	-10
O=C(NC1CC2CCCC(C1)N2C(=O)Nc1ccc(Cl)c(C(F)(F)F)c1)C1CC1 (configuration not stated)	·	2	2	21	5	-9
CCCCCCCCCC[N+](C)(C)CC/C=C1/c2ccccc2Sc2ccc(Cl)cc21	·	5	23	49*	-1	-21
